# Assay outcomes: PubChem, National Center for Advancing Translational Sciences (NCATS)
# Shown are actives, neighbours in structure and some others; about 2.3% of the full set was active somewhere.
# TRPV1 ag = HTS Assay for Compounds that Act as Agonists of the Vanilloid Receptor 1 | Transient receptor potential cation channel subfamily V member 1 (Homo sapiens), Q8NER1 | TRPV1-expressing cells, Fluo-8 calcium influx, agonist mode | activation, % at 8.33 µM | 320,000 tested, 0.19% active; in the data active = activation above about 80%; inconclusive = between about 30% and that limit; note: 0% is about no effect
# Target sequence (Q8NER1 whole entry, looked up): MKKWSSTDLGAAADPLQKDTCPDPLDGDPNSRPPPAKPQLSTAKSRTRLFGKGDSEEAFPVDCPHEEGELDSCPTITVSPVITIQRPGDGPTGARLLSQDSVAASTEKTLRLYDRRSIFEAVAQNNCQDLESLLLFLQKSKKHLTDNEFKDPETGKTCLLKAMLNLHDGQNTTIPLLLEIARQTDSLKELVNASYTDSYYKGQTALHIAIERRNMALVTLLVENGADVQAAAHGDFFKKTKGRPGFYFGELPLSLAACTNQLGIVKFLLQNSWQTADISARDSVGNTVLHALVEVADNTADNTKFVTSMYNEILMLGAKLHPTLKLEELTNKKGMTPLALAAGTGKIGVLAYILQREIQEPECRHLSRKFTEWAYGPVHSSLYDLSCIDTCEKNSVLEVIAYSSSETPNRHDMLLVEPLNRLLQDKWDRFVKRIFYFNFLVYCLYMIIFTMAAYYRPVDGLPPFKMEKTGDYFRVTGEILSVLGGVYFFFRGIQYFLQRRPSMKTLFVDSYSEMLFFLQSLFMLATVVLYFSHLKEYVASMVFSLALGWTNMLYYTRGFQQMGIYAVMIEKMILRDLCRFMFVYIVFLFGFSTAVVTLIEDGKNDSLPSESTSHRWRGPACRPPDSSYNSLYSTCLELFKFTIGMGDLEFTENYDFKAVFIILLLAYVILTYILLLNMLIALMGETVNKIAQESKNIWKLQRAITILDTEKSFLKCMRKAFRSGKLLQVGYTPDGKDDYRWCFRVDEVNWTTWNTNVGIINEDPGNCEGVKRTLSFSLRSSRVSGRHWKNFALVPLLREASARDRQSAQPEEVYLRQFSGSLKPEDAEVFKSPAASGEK
#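 TRPV1-expressing cells were cultured overnight at 35.5C and loaded with Fluo-8 calcium dye for 40 to 90 min at room temperature. After a 10 s baseline, compound was added and calcium influx was read kinetically for 3 min (ex 480/em 520 nm).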
# ELG1 DNA repair = qHTS screen for small molecules that inhibit ELG1-dependent DNA repair in human embryonic kidney (HEK293T) cells expressing luciferase-tagged ELG1. Potency, µM (doses to about 46.1 µM), for the others: top-dose activity change, negative = inhibition, hits mostly inhibitors. 330,000 tested, 2.3% active. HEK293T ELG1-luciferase reporter, luminescence, 16 h; DNA damage induced by 5-fluorouridine. AID 504467, 2011; note: potency is the fitted concentration of half-maximal effect; % is set by controls: 0 for no effect and ±100 for the full control effect; nearly all actives have a fitted effect of over 55% in size
#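 In this reporter screen, reduction of luminescence relative to DMSO vehicle indicated activity. Compounds and 5-fluorouridine were added together to 2,000 cells per well, incubated for 16 hr at 37 °C, then developed with ONE-Glo.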
# Giardia killer = Small Molecules that selectively kill Giardia lamblia: qHTS. activity change, % at 7.66 µM, hits read low. Giardia lamblia trophozoite viability. 340,000 tested, 0.15% active; in the data active = activity change below about -80%; inconclusive = between about -30% and that limit;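 note: parasites exposed to compound for two days anaerobically before the ATP read; % is set by controls: 0 for no effect and ±100 for the full control effect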
#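 Giardia trophozoites, 100 cells per well, were exposed to compounds for 48 hrs at 37 deg C under anaerobic conditions; viability was then read as ATP content by bioluminescence after 15-30 min at room temperature.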
# TRPV1 PAM = HTS Assay for Compounds that Act as Potentiators of the Vanilloid Receptor 1; Transient receptor potential cation channel subfamily V member 1 (Homo sapiens), Q8NER1; TRPV1-expressing cells, Fluo-8 calcium influx, capsaicin EC20 potentiation; potentiation, % at 8.33 µM; 320,000 tested, 0.02% active; AID 540277, 2011; in the data active = potentiation above about 80%; inconclusive = between about 30% and that limit; note: 0% is about no effect
#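 Cells expressing TRPV1 were dye-loaded with Fluo-8 and read kinetically: 10 s baseline, 3 min after compound (agonist portion), then 2 min after EC20 capsaicin (allosteric enhancer portion). Calcium-bound dye fluorescence at 480/520 nm.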
# FUS yeast rescue = qHTS for Suppressors of FUS Proteinopathy: Primary screen using FUS-linked yeast assay; S. cerevisiae FUS-expressing, growth rescue, OD600, 24 h; Potency, µM (highest dose often 76.6 µM), most hits filed as activators; 390,000 tested, 0.24% active;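 note: potency is the fitted concentration of half-maximal effect; plate controls were DMSO vehicle for no effect and reference control for full effect; nearly all actives have a fitted effect of over 55% in size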
#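 Yeast FUS proteinopathy model; galactose-induced FUS (2%), starting OD 0.005. Cpds in dilution series, 24hr, 30C, 99% humidity. Abs 600 nm growth. Pos ctrl CP55940 (top 92uM final); neg ctrl DMSO.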
# Active calls of the source: *; i = inactive; u = inconclusive; x = no result given. Unless noted, calls come from the whole dose curve; as a rule, active = well fitted curve in the direction sought with a large enough effect; inconclusive = small, poorly fitted or top-dose-only effect, or another doubt; inactive = no such curve, though single readings can be large; an effect the other way counts as inactive or inconclusive.
SMILES,TRPV1 ag,ELG1 DNA repair,Giardia killer,TRPV1 PAM,FUS yeast rescue
CCCn1c(SCC(=O)Nc2ccccc2N2CCCCC2)nc2c1c(=O)n(C)c(=O)n2C,-1,7.3µM*,44,-3,i
CCCCCCCCn1ccc(=N)cc1,-4,0.73µM*,-12,-45,i
Cc1c(O)ccc2c(CN(C)Cc3ccccc3)cc(=O)oc12,u,13µM*,6,-6,i
Cc1[nH]c(=O)c(C(=O)/C=C/c2ccccc2F)c2c1CCCC2,0,15µM*,8,6,i
Cc1cc(/C=C2\SC(=S)NC2=O)c(C)n1-c1cccc(O)c1,4,u,u,-3,i
COc1ccc(-c2nn(-c3ccccc3)cc2C(=O)O)cc1OC,0,13%,8,-5,i
O=C(NCc1ccncc1)C1CCCN(S(=O)(=O)c2cc(Cl)ccc2Cl)C1 (stereo not drawn),87*,u,13,-18,i
COC(=O)c1ccc(C(=O)OC)c(NC(=O)COC(=O)c2ccc(OC)c(OC)c2OC)c1,2,5.8µM*,9,3,i
Cc1cccc(Nc2nnc(-c3ccc(N4CCOCC4)c([N+](=O)[O-])c3)c3ccccc23)c1,16,8.2µM*,-15,2,i
CN1CCN(C(=O)CCCN2C(=O)/C(=C/c3ccc(Cl)cc3)SC2=S)CC1,1,18µM*,-3,5,i
CCOc1ccc(Nc2nc(NCc3ccco3)nc(N)c2[N+](=O)[O-])cc1,x,24%,10,x,i
COc1ccccc1NC(=O)CNC(c1ccccc1)c1ccccc1,u,8%,12,-36,i
CCOC(=O)c1c(C)[nH]c(C(=O)N(C)Cc2cccc(OC)c2OC)c1C,0,16µM*,-28,0,i
CCNc1nc(Oc2ccc(C(=O)OC)cc2)nc(N(C)C)n1,1,-18%,-17,2,i
CCOC(=O)c1cccc(NC(=O)CN(C)S(=O)(=O)c2ccc(Br)s2)c1,x,x,x,x,i
COC(=O)/C=C1\S/C(=N\N=C\CC(=O)OC)NC1=O,-5,13%,2,15,32µM*
COc1ccccc1CNC(=O)CC(c1ccc(F)cc1)N1Cc2ccccc2C1=O (stereo not drawn),x,x,x,x,i
Cc1ccc(C)c(Nc2nn3c(=O)c4ccc(C(=O)NCc5cccs5)cc4nc3s2)c1,x,x,x,x,i
CC(C)(C)OC(=O)N1CCc2onc(-c3ccc(Cl)cc3)c2C1=O,x,x,x,x,i
Cc1ccc(C)c2[nH]c(=O)c(C(c3nnnn3C(C)(C)C)N3CC=C(c4ccc(F)cc4)CC3)cc12 (stereo not drawn),0,7.3µM*,-6,-2,x
CC(C)C(=O)N1CCN(c2ccc(NC(=O)c3ccc4c(c3)OCCO4)cc2Cl)CC1,9,5.8µM*,7,-3,i
O=C(NCc1nc2ccccc2[nH]1)C1=C[C@H](C2CCCCC2)C[C@H](OCc2ccc(CO)cc2)O1,3,u,-9,13,20µM*
COc1ccc(C)cc1NC(=O)c1cc(S(=O)(=O)N2CCCCC2)ccc1N1CCOCC1,21,15µM*,12,-5,u
COc1cccc(/C=N/Nc2nc3ccccc3n3cnnc23)c1O,17,8.2µM*,15,1,x
COc1ccc(-c2nn3c(C4CCCCC4)nnc3s2)cc1OC,x,u,10,x,u
SMILES,TRPV1 ag,ELG1 DNA repair,Giardia killer,TRPV1 PAM,FUS yeast rescue
CCCCCCCCN1C(=O)[C@H](CC(=O)N2CCC(c3ccccc3)CC2)C[C@@]2(C(=O)OC)CCCCC=C12,x,x,x,x,i
CCOC(=O)N1CC=C2C(C#N)=C(N)C(C#N)(C#N)[C@H](c3ccccc3OCC)[C@H]2C1,1,11%,-7,-17,i
CCOc1ccc(CNC(=O)c2ccc(NC(=O)N3CCSc4ncccc43)cc2)cc1OC,x,x,x,x,i
CC1CCN(c2ccccc2NC(=O)c2ccc([N+](=O)[O-])o2)CC1,-4,-5%,-24,1,i
CC(=O)c1ccccc1OCC(O)CN1CCN(CCN2C(=O)c3cccc4cccc(c34)C2=O)CC1 (stereo not drawn),1,u,5,2,i
Cc1cc(C)cc(NC(=O)CSCn2nnc3c(=O)[nH]c(Cc4ccc(F)cc4)nc32)c1,x,x,x,x,i
O=S(=O)(c1ccccc1)c1nc(-c2ccccc2)oc1N1CCN(c2cccc(Cl)c2)CC1,x,x,x,x,i
COc1ccc2nc3c(cc2c1)c(NC(=O)c1cccs1)nn3CC(C)C,u,u,-18,-6,u
O=C(c1cc(-c2ccccc2)nc2ccccc12)N1CCN(c2ccccc2O)CC1,-1,13µM*,5,6,u
O=C1C2C3c4ccccc4C(c4ccccc43)C2c2nc3ccccc3n21 (stereo not drawn),23,16µM*,13,-7,i
COc1cccc(NC(=O)C2CCN(S(=O)(=O)c3c(C)noc3/C=C/c3cccs3)CC2)c1,x,x,x,x,i
Cc1cc2ccccn2c1C(=O)c1ccc(S(=O)(=O)N(C)C)cc1,6,16µM*,-18,-3,i
CCCN(CC(=O)Nc1ccccc1C)C(=O)CCl,3,7.3µM*,31,-4,i
CCOC(=O)Cc1csc(NC(=O)COc2ccc(N(C)S(=O)(=O)c3ccc(C)cc3)cc2)n1,3,18µM*,-12,6,i
S=C(NCCc1ccccc1)Nc1cccc2cnccc12,u,1.5µM*,17,-29,i
Cc1cccc(-n2cnc3c(c2=O)c2nc4ccccc4nc2n3Cc2ccco2)c1,2,18µM*,4,-3,i
Cc1ccccc1OCC(=O)Nc1ccc2oc(-c3ccc(F)cc3)nc2c1,x,x,x,x,i
Cc1cc(OCC(=O)Nc2ccc(Br)cc2)cc2c1C(=O)CC(C)(C)O2,x,15µM*,-3,x,i
Fc1ccc(-c2noc3ncnc(NC4CCCCC4)c23)cc1,x,x,x,x,i
O=C(N/N=C/c1ccc([N+](=O)[O-])o1)c1ccccc1-n1cccc1,-3,-46%,-99*,-5,i
Cc1ccc(NC(=O)C(=O)NCC(c2cccnc2)N2CCN(Cc3ccccc3)CC2)cc1F (stereo not drawn),x,x,x,x,i
N#CCCn1cc(/C=N/O)c(-c2ccccc2)n1,-9,23µM*,-14,-4,i
